Assay outcomes from PubChem.
FLuc modulator: firefly luciferase modulation, counter-screen for miR-21 project; P08659; Potency, µM (doses to about 57.5 µM), for inactives: at the top dose activity change, negative = inhibition, actives largely listed as inhibitors; purified FLuc, Km substrates, luminescence inhibition; 360,000 tested, 6.9% active;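 also: plate controls were vehicle for no effect and reference inhibitor for full effect; nearly all actives have a fitted effect of over 55% in size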
Target sequence (P08659 whole entry, looked up): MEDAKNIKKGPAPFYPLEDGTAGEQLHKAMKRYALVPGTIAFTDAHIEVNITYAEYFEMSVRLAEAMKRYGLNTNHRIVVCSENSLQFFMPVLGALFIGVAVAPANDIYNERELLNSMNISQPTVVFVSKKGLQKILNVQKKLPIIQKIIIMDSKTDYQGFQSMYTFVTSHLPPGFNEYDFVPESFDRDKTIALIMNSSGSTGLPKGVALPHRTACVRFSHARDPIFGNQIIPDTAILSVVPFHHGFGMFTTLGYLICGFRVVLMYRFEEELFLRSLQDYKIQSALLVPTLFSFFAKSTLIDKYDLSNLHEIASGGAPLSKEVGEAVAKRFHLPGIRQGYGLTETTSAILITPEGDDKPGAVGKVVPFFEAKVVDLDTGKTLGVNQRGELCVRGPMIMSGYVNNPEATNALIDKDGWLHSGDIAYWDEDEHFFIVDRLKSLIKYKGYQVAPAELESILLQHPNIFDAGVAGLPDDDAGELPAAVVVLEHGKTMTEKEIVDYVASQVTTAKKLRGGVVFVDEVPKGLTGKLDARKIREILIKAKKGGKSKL
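Purified P. pyralis luciferase, 10 nM final, with Km-level 10 uM D-luciferin and 10 uM ATP in 50 mM Tris acetate pH 7.5, 10 mM Mg acetate, 0.01% Tween-20, 0.05% BSA; 6-point qHTS titration about 60 µM downward; luminescence read.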
ELG1 genotoxic: induces genotoxicity in HEK293T cells with luciferase-tagged ELG1; HEK293T ELG1-luciferase reporter, luminescence, 16 h; Potency, µM (highest dose often 46 µM), without a hit: at the top dose activity change, positive = activation, usual class: activators; 330,000 tested, 1.3% active; AID 504466; also: % of control where 0% means no effect; nearly all actives have a fitted effect of over 60% in size
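DMSO vehicle served as control against compound-treated ELG1-luciferase HEK293T cells; exposure lasted 16 hr at 37 °C and 5% CO2, followed by ONE-Glo luminescence detection after 30 min.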
NPC1 prom act: NPC1 promoter activation | Potency, µM (highest dose often 9.22 µM), without a hit: top-dose activation, most hits filed as activators | 320,000 tested, 2.4% active | Huh7 NPC1 promoter luciferase reporter, 24 h | AID 485313; also: % of control where 0% means no effect; nearly all actives have a fitted effect of over 60% in size
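Readout is luciferase luminescence, reflecting NPC1 promoter activation in stably transfected Huh7 cells after 24 h compound exposure at 37 °C in reduced-serum medium with 10% FBS.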
SMN2 splice enh: increases expression of the SMN2 splice variant. HEK293 SMN2-luciferase splicing reporter, luminescence, 30-36 h. Potency, µM (doses to about 46.1 µM), for the others: at the top dose activity change, positive = activation, most hits filed as activators. 210,000 tested, 2.8% active; also: % of control where 0% means no effect; nearly all actives have a fitted effect of over 55% in size
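HEK293 cells carry an SMN2 […]–luciferase reporter in which exon 7 inclusion puts luciferase in frame. Cells were plated 10-12 h before compound addition, then incubated 30-36 h at 37C. ONE-Glo luminescence was read; sodium butyrate at 4.5 mM final served as control.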
Rab9 prom act: Rab9 promoter activation; Potency, µM (top dose mostly 9.22 µM), for the others: at the top dose activation, negative = inhibition, most hits filed as activators; 320,000 tested, 2.8% active; Huh7 Rab9 promoter-luciferase reporter, luminescence, 24 h; also: % of control where 0% means no effect; nearly all actives have a fitted effect of over 60% in size
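Huh7 cells stably carrying Rab9 promoter–luciferase reporter, plated 1500 cells/well, compound added after 2 h and incubated 24 h at 37 °C; luciferase luminescence then read after 10 min with detection reagent.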
* = called active by the depositor; ? = inconclusive; . = not tested or not shown; [ ] = dose if it differs, or a comment. Most compounds without a hit are left out; they make up all but 7.5% or so of the library. Calls follow the shape of the dose curve; as a rule, active = well fitted curve in the direction sought with a large enough effect; inconclusive = small, poorly fitted or top-dose-only effect, or another doubt; inactive = no such curve, though single readings can be large; an effect the other way counts as inactive or inconclusive. Potency is read from the fitted curve at half-maximal effect.

SMILES	FLuc modulator	ELG1 genotoxic	NPC1 prom act	SMN2 splice enh	Rab9 prom act
CCCNc1ncnc2nc[nH]c12	-0.8%	-9.7%	-7.9%	-19.4%	-7.5%
CCCCCc1ccc(-c2ccc(=O)[nH]n2)cc1	19µM*	18.5%	9.2%	-9.0%	2.9%
Cc1ccccc1NC(=O)c1ccccn1	?	10.5%	21.3%	.	20.0%
Cc1nc2ccc(NC(=O)CCS(=O)(=O)c3ccc(Cl)cc3)cc2s1	-7.0%	1.2%	-1.2%	-44.1%	1.4%
CCNC(=O)CC1SC(=Nc2cccc3ccccc23)N(C)C1=O (configuration not stated)	-0.1%	2.7%	-7.1%	10.2%	0.8%
O=C(NC1=NCCS1)c1cccc(NC(=O)c2ccco2)c1	?	-0.2%	11.2%	2.9%	1.6%
COC(=O)c1sccc1NC(=O)Nc1cc(OC)ccc1OC	-0.5%	3.4%	0.3%	.	5.3%
O=C(CSc1n[nH]c(=O)n1C1CC1)Nc1ccc(OC(F)(F)F)cc1	.	0.6%	.	.	.
Cc1ccc2cc(CCNC(=O)c3cccs3)c(=O)[nH]c2c1C	5.36µM*	?	2.82µM*	10µM*	2.82µM*
O=S(=O)(c1cc(Cl)ccc1Cl)N1CCN(c2ccccn2)CC1	1.9%	-4.9%	1.3%	.	0.4%
COc1cccc(NC(=O)c2ccccc2)c1	10.7µM*	?	2.82µM*	.	1.78µM*
CCOC(=O)c1csc(-c2ccc3c(c2)CCO3)n1	4.78µM*	?	3.55µM*	.	2.24µM*
CCOC(=O)C1CCN(C(=O)CCNC(=O)c2cc(OC)c(OC)c(OC)c2)CC1	-0.3%	3.8%	-4.6%	9.6%	0.2%
Cc1ccc(NC(=O)Cn2sc3nc(C)cc(C)c3c2=O)c(Cl)c1	10.7µM*	0.8%	2.9%	.	-3.9%
O=C(CSc1nnc2[nH]c(=O)cc(-c3ccccc3)n12)Nc1ccc(OC(F)(F)F)cc1	2.39µM*	.	.	.	.
CN1CCN(CC(=O)Nc2nc3ccccc3s2)CC1	-1.3%	3.4%	-3.0%	.	14.4%
Clc1ccccc1-c1nnc(-c2ccccc2CNc2ccccc2)o1	?	.	.	6.9%	.
COc1cc(Nc2nc(-c3ccccc3)c3cc(C)ccc3n2)cc(OC)c1OC	16.9µM*	-2.0%	-3.8%	15.1%	1.8%
Clc1ccc(CSc2ccc(-c3ccco3)nn2)cc1	?	15.0%	?	?	?
O=C(NNC(=O)c1ccccc1O)c1ccc(Br)cc1	12µM*	26.0%	?	.	?
CC1CCN(CCc2nc3cc(NC(=O)Nc4ccccc4)ccc3n2C)CC1	16.9µM*	?	?	22.6%	?
Cc1oc(C(=O)Nc2ccc(C(=O)O)cc2)cc1COc1ccccc1	10.7µM*	8.5%	0.5%	-0.6%	13.3%
O=C(CSc1nnc(NCc2ccccc2)s1)c1ccco1	15.1µM*	4.9%	17.3%	9.2%	9.9%
CCCOc1ccc(N/C=C/C(=O)c2ccc(OC)c(OC)c2)cc1	?	1.3%	-4.7%	.	0.1%
Cc1ccc2oc(/N=C(\N)NC(=O)C3CC3)nc2c1	0.849µM*	?	0.631µM*	.	0.447µM*
SMILES	FLuc modulator	ELG1 genotoxic	NPC1 prom act	SMN2 splice enh	Rab9 prom act
CC1CC[C@@]23CCC4(C)[C@@]5(C)CCC6C(C)(C)C(=O)CC[C@@]6(C)C5C=C[C@@]4(OC2=O)C3C1C (some centres not stated)	.	.	.	6.3%	.
CSc1ccc(/C=C/C(=O)c2ccc(NC(=O)C(C)C)cc2)cc1	9.53µM*	-2.5%	-2.3%	-14.3%	-9.6%
Cc1ccc(C(=O)Nc2sc3c(c2C(=O)O)CCC(C)C3)o1 (configuration not stated)	.	0.7%	.	.	.
O=C(Nc1ccccc1)C1Cc2ccccc2CN1C(=O)c1ccco1 (configuration not stated)	19µM*	16.5%	9.4%	13.8%	14.4%
O=[N+]([O-])c1ccc(N/N=C/c2ccccc2)c(F)c1	10.7µM*	?	?	22.4µM*	?
Cc1ccc(-c2nc(NCc3ccco3)n(C(=O)c3ccco3)n2)cc1	3.1%	?	?	.	3.55µM*
COc1ccc(NC(=O)c2nnn(Cc3nc(-c4cc(OC)c(OC)c(OC)c4)oc3C)c2C)cc1Cl	-10.0%	.	.	2.0%	.
CCc1cc(CNC(=O)CCc2nnc(CCCc3ccccc3)o2)on1	19µM*	18.3µM*	?	15.8µM*	3.55µM*
CC(C)NC(=O)c1ccc(CSc2nc3ccncc3n2Cc2cccc(F)c2)cc1	2.5%	.	.	-2.1%	.
COc1ccc(NC(=O)Cn2nnc(C(=O)NCc3ccc4c(c3)OCO4)c2N)c(OC)c1	0.1%	0.5%[9.26 µM]	1.2%	.	2.1%
C/C(=C\c1ccccc1)C(=O)NCCCn1ccnc1	6.6%	0.1%	-7.0%	1.8%	0.5%
CO/N=C/c1cccn1-c1nccc(OC)c1C#N	0.0%	1.6%	1.0%	.	3.3%
CCC(=O)Nc1cccc(NC(=S)NC(=O)c2cccs2)c1	6.01µM*	?	?	28.2µM*	?
COc1ccc(N/C=C\C(=O)c2ccc3ccccc3c2)cc1	?	16.8%	2µM*	.	2.82µM*
Clc1ccccc1Cc1noc(CN2CCN(Cc3ccccn3)CC2)n1	3.3%	-1.1%	-1.7%	3.5%	-4.3%
COc1ccc2[nH]c(-c3ccc(C)cc3)cc(=O)c2c1	1.51µM*	2.91µM*	?	1.26µM*	2.51µM*
O=C1/C(=C/c2cccnc2)Sc2ccccc21	9.53µM*	5.0%	-1.8%	-1.6%	-4.2%
O=C(NNC(=O)C1CC1)c1ccc(-c2ccccc2)cc1	-5.7%	7.5%	7.1%	-6.9%	14.6%
Cc1cc(C)n(-c2nc(C)nc3c2cnn3-c2ccccc2)n1	-1.8%	0.8%	8.0%	4.6%	-2.6%
COc1cccc(/C=N/n2c(-c3ccco3)nc3ccccc3c2=O)c1OC	-19.8%	3.3%	2.4%	6.8%	-3.4%
COc1cc(O)oc1C=Nc1ccc(C(=O)O)cc1	-9.4%	5.4%	-0.9%	-0.1%	-2.4%
CC(=O)c1c(C)oc2ccc(N(C(=O)Oc3ccccc3)S(=O)(=O)c3ccc(C(C)(C)C)cc3)cc12	-4.9%	.	.	-39.8%	.
COC(=O)c1sc(-c2ccc(Cl)cc2)cc1NC(=O)/C=C/C(=O)O	9.53µM*	1.8%	-0.1%	.	-5.7%
CC(=O)Cn1cnc2c(cnn2-c2ccc(C)c(C)c2)c1=O	23.9µM*	?	3.16µM*	.	1.58µM*
COc1ncc2nc(-c3cc(F)cc(F)c3)c(=O)n(CCc3ccccc3)c2n1	.	.	.	-13.6%	.
CN(Cc1ccccc1)C(=O)c1cc(-c2ccc(Br)cc2)on1	15.1µM*	8.3%	9.0%	?	?
COc1ccccc1C(=O)Nc1ccc(NC(=O)c2cccs2)cc1	?	.	.	11.9%	.
C(=N\Nc1ccccn1)/c1c[nH]c2ccccc12	15.1µM*	?	-3.4%	.	28.0%
